{"source": "paper PMC11006913", "test_in_all_cases": "PBM; 200 nM protein, PBS", "details_in_all_cases": "dsDNA, one strand shown", "key": {"PRRX1 [1]": {"target": "PRRX1 (Homo sapiens, UniProt P54821 80-166, F113S)", "sequence (P54821 80-166 F113S)": "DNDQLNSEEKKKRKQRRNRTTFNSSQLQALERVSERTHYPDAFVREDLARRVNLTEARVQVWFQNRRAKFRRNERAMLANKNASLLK"}, "PRRX1 [2]": {"target": "PRRX1 (Homo sapiens, UniProt P54821 80-166)", "sequence (P54821 80-166)": "as the sequence (P54821 80-166 F113S) above, with S34F counted along it"}, "PAX4 [3]": {"target": "T1, PAX4 (Homo sapiens, UniProt O43316 9-242, R200K)", "T1 sequence": "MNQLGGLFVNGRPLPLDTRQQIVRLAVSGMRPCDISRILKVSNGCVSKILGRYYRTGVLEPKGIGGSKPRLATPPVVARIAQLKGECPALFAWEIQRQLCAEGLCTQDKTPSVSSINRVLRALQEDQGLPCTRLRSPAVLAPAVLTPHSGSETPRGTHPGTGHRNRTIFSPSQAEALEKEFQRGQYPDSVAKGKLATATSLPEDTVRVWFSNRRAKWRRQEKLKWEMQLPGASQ"}, "PAX4 [4]": {"target": "T2, PAX4 (Homo sapiens, UniProt O43316 9-242)", "T2 sequence": "T1 sequence with K192R"}, "PAX4 [5]": {"target": "T3, PAX4 (Homo sapiens, UniProt O43316 9-242, R200Q)", "T3 sequence": "T1 sequence with K192Q"}, "PAX4 [6]": {"target": "T4, PAX4 (Homo sapiens, UniProt O43316 9-242, F177V)", "T4 sequence": "T1 sequence with F169V, K192R"}, "PAX4 [7]": {"target": "T5, PAX4 (Homo sapiens, UniProt O43316 9-242, F177Y)", "T5 sequence": "T1 sequence with F169Y, K192R"}, "PAX4 [8]": {"target": "T6, PAX4 (Homo sapiens, UniProt O43316 9-242, R227W)", "T6 sequence": "T1 sequence with K192R, R219W"}, "ALX4 [9]": {"target": "ALX4 (Homo sapiens, UniProt Q9H161 200-286)", "sequence (Q9H161 200-286)": "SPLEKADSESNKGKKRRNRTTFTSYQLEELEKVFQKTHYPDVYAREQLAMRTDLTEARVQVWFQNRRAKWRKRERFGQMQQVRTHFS"}, "ALX4 [10]": {"target": "ALX4 (Homo sapiens, UniProt Q9H161 200-286, Q225E)", "sequence (Q9H161 200-286 Q225E)": "as the sequence (Q9H161 200-286) above, with Q26E counted along it"}}, "note": "Where a chain is given by its changes, count along the chain named."}
{"sequence": "CCCTCGGC", "values": [{"measurement": "binding signal", "setting": "PRRX1 [1]", "value": "9.22 upbm affinity estimate (log intensity, higher = more binding, comparable within an allelic series)"}, {"measurement": "binding signal", "setting": "PRRX1 [2]", "value": "9.48 upbm affinity estimate (log intensity, higher = more binding, comparable within an allelic series)"}]}
{"sequence": "CTCCGCCC", "values": [{"measurement": "binding signal", "setting": "PAX4 [3]", "value": "9.45 upbm affinity estimate (log intensity, higher = more binding, comparable within an allelic series)"}, {"measurement": "binding signal", "setting": "PAX4 [4]", "value": "9.46 upbm affinity estimate (log intensity, higher = more binding, comparable within an allelic series)"}, {"measurement": "binding signal", "setting": "PAX4 [5]", "value": "9.44 upbm affinity estimate (log intensity, higher = more binding, comparable within an allelic series)"}, {"measurement": "binding signal", "setting": "PAX4 [6]", "value": "9.16 upbm affinity estimate (log intensity, higher = more binding, comparable within an allelic series)"}, {"measurement": "binding signal", "setting": "PAX4 [7]", "value": "9.22 upbm affinity estimate (log intensity, higher = more binding, comparable within an allelic series)"}, {"measurement": "binding signal", "setting": "PAX4 [8]", "value": "9.35 upbm affinity estimate (log intensity, higher = more binding, comparable within an allelic series)"}]}
{"sequence": "CGGGAAGC", "values": [{"measurement": "binding signal", "setting": "PRRX1 [1]", "value": "9.35 upbm affinity estimate (log intensity, higher = more binding, comparable within an allelic series)"}, {"measurement": "binding signal", "setting": "PRRX1 [2]", "value": "9.64 upbm affinity estimate (log intensity, higher = more binding, comparable within an allelic series)"}]}
{"sequence": "CAGCGCCG", "values": [{"measurement": "binding signal", "setting": "PAX4 [3]", "value": "9.2 upbm affinity estimate (log intensity, higher = more binding, comparable within an allelic series)"}, {"measurement": "binding signal", "setting": "PAX4 [4]", "value": "9.2 upbm affinity estimate (log intensity, higher = more binding, comparable within an allelic series)"}, {"measurement": "binding signal", "setting": "PAX4 [5]", "value": "9.26 upbm affinity estimate (log intensity, higher = more binding, comparable within an allelic series)"}, {"measurement": "binding signal", "setting": "PAX4 [6]", "value": "9.19 upbm affinity estimate (log intensity, higher = more binding, comparable within an allelic series)"}, {"measurement": "binding signal", "setting": "PAX4 [7]", "value": "9.21 upbm affinity estimate (log intensity, higher = more binding, comparable within an allelic series)"}, {"measurement": "binding signal", "setting": "PAX4 [8]", "value": "9.19 upbm affinity estimate (log intensity, higher = more binding, comparable within an allelic series)"}]}
{"sequence": "CGGGCCCC", "values": [{"measurement": "binding signal", "setting": "PRRX1 [1]", "value": "9.02 upbm affinity estimate (log intensity, higher = more binding, comparable within an allelic series)"}, {"measurement": "binding signal", "setting": "PRRX1 [2]", "value": "9.32 upbm affinity estimate (log intensity, higher = more binding, comparable within an allelic series)"}]}
{"sequence": "GGGGGCAA", "values": [{"measurement": "binding signal", "setting": "PAX4 [3]", "value": "9.18 upbm affinity estimate (log intensity, higher = more binding, comparable within an allelic series)"}, {"measurement": "binding signal", "setting": "PAX4 [4]", "value": "9.24 upbm affinity estimate (log intensity, higher = more binding, comparable within an allelic series)"}, {"measurement": "binding signal", "setting": "PAX4 [5]", "value": "9.19 upbm affinity estimate (log intensity, higher = more binding, comparable within an allelic series)"}, {"measurement": "binding signal", "setting": "PAX4 [6]", "value": "9.04 upbm affinity estimate (log intensity, higher = more binding, comparable within an allelic series)"}, {"measurement": "binding signal", "setting": "PAX4 [7]", "value": "9.1 upbm affinity estimate (log intensity, higher = more binding, comparable within an allelic series)"}, {"measurement": "binding signal", "setting": "PAX4 [8]", "value": "9.17 upbm affinity estimate (log intensity, higher = more binding, comparable within an allelic series)"}]}
{"sequence": "CAGGCCCG", "values": [{"measurement": "binding signal", "setting": "ALX4 [9]", "value": "8 upbm affinity estimate (log intensity, higher = more binding, comparable within an allelic series)"}, {"measurement": "binding signal", "setting": "ALX4 [10]", "value": "7.92 upbm affinity estimate (log intensity, higher = more binding, comparable within an allelic series)"}]}
{"sequence": "CCCCGGGG", "values": [{"measurement": "binding signal", "setting": "ALX4 [9]", "value": "8.16 upbm affinity estimate (log intensity, higher = more binding, comparable within an allelic series)"}, {"measurement": "binding signal", "setting": "ALX4 [10]", "value": "8.02 upbm affinity estimate (log intensity, higher = more binding, comparable within an allelic series)"}]}
{"sequence": "CTGGCCCA", "values": [{"measurement": "binding signal", "setting": "ALX4 [9]", "value": "8.03 upbm affinity estimate (log intensity, higher = more binding, comparable within an allelic series)"}, {"measurement": "binding signal", "setting": "ALX4 [10]", "value": "8 upbm affinity estimate (log intensity, higher = more binding, comparable within an allelic series)"}]}
